DT40 TDP1 CPT: qHTS for Inhibitors of human tyrosyl-DNA phosphodiesterase 1 (TDP1): qHTS in cells in presence of CPT; chicken DT40 Tdp1-/-;hTDP1 cells + 20 nM CPT, ATP luminescence, 48 h; Potency, µM (series often up to 46.2 µM), usual class: inhibitors; hit rate 12% among 420,000; AID 686979, 2013; also: nearly all actives have a fitted effect of over 55% in size
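Chicken DT40 Tdp1-/- cells complemented with human TDP1, 400 cells/well, exposed to compounds plus 20 nM camptothecin for at least 48 h at 37 C; viability read as ATP content by CellTiter-Glo luminescence.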
TDP1 block: qHTS Assay for Inhibitors of Tyrosyl-DNA Phosphodiesterase (TDP1); recombinant TDP1, AlphaScreen DNA substrate cleavage; Potency, µM (top dose mostly 130 µM), most hits filed as inhibitors; hit rate 0.28% among 350,000; AID 485290, 2010; also: nearly all actives have a fitted effect of over 40% in size
Target sequence (Q9NUW8 whole entry, looked up): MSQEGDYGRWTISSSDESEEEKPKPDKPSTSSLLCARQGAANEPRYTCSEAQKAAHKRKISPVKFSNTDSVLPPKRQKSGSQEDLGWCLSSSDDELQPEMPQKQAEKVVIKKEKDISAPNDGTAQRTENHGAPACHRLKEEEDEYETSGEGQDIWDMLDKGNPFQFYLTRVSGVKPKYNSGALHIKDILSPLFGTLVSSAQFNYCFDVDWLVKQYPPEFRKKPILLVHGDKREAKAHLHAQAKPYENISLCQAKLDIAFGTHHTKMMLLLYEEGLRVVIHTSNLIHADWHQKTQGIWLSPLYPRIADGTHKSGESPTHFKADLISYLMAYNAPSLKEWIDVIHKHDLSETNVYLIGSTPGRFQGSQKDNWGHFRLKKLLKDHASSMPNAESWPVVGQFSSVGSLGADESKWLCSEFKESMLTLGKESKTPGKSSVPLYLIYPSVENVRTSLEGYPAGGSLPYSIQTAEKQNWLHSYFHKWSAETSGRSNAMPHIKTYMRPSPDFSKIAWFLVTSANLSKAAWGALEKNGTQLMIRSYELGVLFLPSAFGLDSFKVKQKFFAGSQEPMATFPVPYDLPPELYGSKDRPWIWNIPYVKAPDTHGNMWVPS
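Steps: enzyme plus compound, 15 min RT; add biotin/phosphotyrosine-FITC oligonucleotide (15 nM final), react 5 min; add donor/acceptor beads (10 ug/ml final), 10 min; read AlphaScreen. Tdp1 at 1 nM final.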
uPA surface inh: qHTS for Inhibitors of Cell Surface uPA Generation; cell surface uPA generation assay, qHTS; Potency, µM (highest dose often 38.3 µM), most hits filed as inhibitors; hit rate 0.31% among 330,000; AID 540303, 2011; active = well fitted inhibition curve with a large enough effect; inconclusive = small, poorly fitted or top-dose-only effect; inactive = no such curve, though single readings can be large or run the other way; tested in mouse RAW 264.7 cells; also: nearly all actives have a fitted effect of over 55% in size
TDP1 cell noCPT: qHTS for Inhibitors of human tyrosyl-DNA phosphodiesterase 1 (TDP1): qHTS in cells in absence of CPT. DT40 Tdp1-/- hTDP1 cells, no CPT, ATP luminescence, 48 h. Potency, µM (doses to about 46.2 µM), most hits filed as inhibitors. hit rate 15% among 420,000. AID 686978, 2013; also: nearly all actives have a fitted effect of over 55% in size
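Chicken DT40 Tdp1-/- cells stably complemented with human TDP1 were seeded at 400 cells/well with DMSO in place of 20 nM camptothecin. After compound pinning, cells grew at least 48 hr at 37 °C; viability read by CellTiter-Glo luminescence.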
miR-21 act: qHTS Assay for Modulators of miRNAs and/orActivators of miR-21; HeLa miR-21 FLuc reporter, luciferase, 48 h; Potency, µM (highest dose often 38.3 µM), actives largely listed as activators; 340,000 tested, under 10 active;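 also: miR-21 action dims this reporter so a rising signal means less miR-21 action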
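Compounds were titrated across several concentrations (up to approximately 40 uM) and incubated 48 hours with HeLa miR-21-FLuc reporter cells (miR-21 target sequence downstream of FLuc, endogenous miR-21). Readout was firefly luciferase luminescence after lytic detection reagent.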
Large screens that a line does not name were inactive. Shown are actives, neighbours in structure and some others; about 16% of the full set was active somewhere. Unless noted, calls follow the shape of the dose curve; as a rule, active = well fitted curve in the direction sought with a large enough effect; inconclusive = small, poorly fitted or top-dose-only effect, or another doubt; inactive = no such curve, though single readings can be large; an effect the other way counts as inactive or inconclusive.

O=C(O)c1cccc(Nc2nc(-c3ccc([N+](=O)[O-])cc3)nc3ccccc23)c1	none (no result: TDP1 block)
Cc1[nH]n(-c2ccc([N+](=O)[O-])cc2)c(=O)c1C=NCCN1CCN(C(=O)c2cccc(F)c2)CC1	DT40 TDP1 CPT 14.6µM, TDP1 cell noCPT 9.2µM
Cc1cc(NC(=O)COC(=O)c2ccc(S(=O)(=O)N3CCCc4ccccc43)cc2)no1	DT40 TDP1 CPT 3.7µM, TDP1 cell noCPT 3.3µM
CCOC(=O)c1cc2sccc2n1CC(=O)c1ccc2c(c1)OCCO2	DT40 TDP1 CPT 15µM, TDP1 cell noCPT 13µM
COCC(=O)Nc1cccc(C(F)(F)F)c1	none
CCN1C(=O)[C@H]2[C@@H](c3ccc(C(F)(F)F)cc3)N[C@]3(CCCN(Cc4ccc(C)cc4)C3=O)[C@H]2C1=O	DT40 TDP1 CPT 13µM, TDP1 cell noCPT 16.4µM (no result: TDP1 block, uPA surface inh, miR-21 act)
Cn1cc(/C=C(\NC(=O)c2ccccc2Cl)C(=O)N2CCOCC2)c2ccccc21	none
COc1ccc(CCNC(=O)CSc2nc3scc(-c4ccccc4)c3c(=O)[nH]2)cc1	DT40 TDP1 CPT inconclusive, TDP1 cell noCPT inconclusive (no result: miR-21 act)
O=C(N/N=C/c1ccc(Cl)c([N+](=O)[O-])c1)c1cc(-c2ccccc2)nc2ccccc12	DT40 TDP1 CPT 6.5µM, TDP1 cell noCPT 7.3µM
COc1ccc(-n2nnnc2C2CCN(S(=O)(=O)c3cc(Cl)ccc3OC)CC2)cc1	DT40 TDP1 CPT 13µM, TDP1 cell noCPT 18µM, miR-21 act inconclusive (no result: uPA surface inh)
Cc1ccccc1-c1cc(C(=O)NCC2CC2)nn1CC1CC(c2cccc([N+](=O)[O-])c2)=NO1 (configuration not stated)	DT40 TDP1 CPT inconclusive, TDP1 cell noCPT 16µM (no result: miR-21 act)
O=C(CN1C(=O)COc2ccc(S(=O)(=O)N3CCCCCC3)cc21)Nc1cccc(Cl)c1	DT40 TDP1 CPT inconclusive, TDP1 cell noCPT 21µM (no result: uPA surface inh)
COC(=O)c1ccc2c(c1)N(Cc1cc(C)ccc1C)C(=O)c1ccccc1S2(=O)=O	DT40 TDP1 CPT inconclusive, TDP1 cell noCPT inconclusive (no result: uPA surface inh)
Cc1ccc(S(=O)(=O)Nc2ccccc2/C=N/c2nc3ccccc3n2C(C)C)cc1	DT40 TDP1 CPT 18µM, TDP1 cell noCPT 21µM, miR-21 act inconclusive
COc1cccc(-c2ocnc2C(=O)Nc2ccc3c(c2)CCC3)c1	none
COc1ccc(C2CC3(CC(C)(C)NC(=O)N3)Oc3cc(O)ccc32)cc1 (configuration not stated)	DT40 TDP1 CPT inconclusive, TDP1 cell noCPT inconclusive
O=C1C2C3C=CC(C3)C2C(=O)N1/N=C/c1ccc(-c2ccccc2[N+](=O)[O-])o1 (configuration not stated)	DT40 TDP1 CPT inconclusive
COC(=O)c1ccc(Nc2nc(-c3ccc(C)cc3)nc3ccccc23)cc1	DT40 TDP1 CPT 13µM, TDP1 cell noCPT 7.3µM (no result: TDP1 block, uPA surface inh)
COc1ccc(CCNS(=O)(=O)c2cc3c4c(c2)CC(=O)N4CCC3)cc1	none
Cc1ccccc1OCc1nc2ccccc2c(=O)n1/N=C/c1c[nH]c2ccccc12	none
CCOc1[nH]c(/N=C/c2ccco2)c(C#N)c1C#N	DT40 TDP1 CPT 21µM, TDP1 cell noCPT inconclusive
Cc1ccc(C)c(Oc2nc3c(c(=O)n(C)c(=O)n3C)n2Cc2ccccc2)c1	DT40 TDP1 CPT inconclusive, TDP1 cell noCPT inconclusive (no result: TDP1 block, uPA surface inh)
O=C(c1ccc2c(=O)n(CCc3ccccc3)c(=O)[nH]c2c1)N1CCN(c2ccc(Cl)cc2)CC1	DT40 TDP1 CPT 16µM, TDP1 cell noCPT 18µM, miR-21 act inconclusive (no result: uPA surface inh)
COc1cccc(NC(=O)/C=C/c2ccco2)c1	TDP1 cell noCPT inconclusive
CCN(CC)C(=O)CSc1nc2cc3c(cc2c(=O)n1Cc1ccco1)OCO3	DT40 TDP1 CPT inconclusive, TDP1 cell noCPT inconclusive
C/C(=N\n1c(C)nc2ccccc2c1=O)c1ccc(N)cc1	DT40 TDP1 CPT inconclusive, TDP1 cell noCPT 18µM (no result: TDP1 block, miR-21 act)
CCOc1ccc(N(CC(=O)Nc2nccs2)S(=O)(=O)c2c(C)[nH]c(=O)[nH]c2=O)cc1	none
CCCN1CCN(c2ncc3c(n2)CCN(Cc2ccc(OC)c(OC)c2OC)C3)CC1	DT40 TDP1 CPT inconclusive, TDP1 cell noCPT 18µM (no result: uPA surface inh)
COc1ccc(NC(=O)Cc2coc3cc(C)cc(C)c23)c(OC)c1	DT40 TDP1 CPT 21µM, TDP1 cell noCPT inconclusive (no result: uPA surface inh)
O=C(O)c1cccnc1SC1CC(=O)N(Cc2ccccc2)C1=O (configuration not stated)	DT40 TDP1 CPT 15µM, TDP1 cell noCPT 21µM
CC1=CCP(=O)(c2ccccc2)C1 (configuration not stated)	none
O=C(CN(C(=O)CCC(=O)Nc1ccccn1)C1CCCC1)NCc1ccc(F)cc1	none
CCCN(C(=O)c1cc(S(=O)(=O)N(C)c2ccc(OCC)cc2)ccc1C)C1CCS(=O)(=O)C1 (configuration not stated)	DT40 TDP1 CPT inconclusive, TDP1 cell noCPT 25.9µM (no result: miR-21 act)
Cn1c(N/N=C2\CCCc3ccccc32)nc2c1c(=O)n(Cc1ccc(F)cc1)c(=O)n2C	DT40 TDP1 CPT inconclusive, TDP1 cell noCPT inconclusive
CC(=O)N[C@@H](CS)C(=O)O	none
CCc1ccc(CN2CCc3nc(N4CCN(CC)CC4)ncc3C2)cc1	DT40 TDP1 CPT inconclusive, TDP1 cell noCPT 16µM (no result: uPA surface inh)
Cc1sc(N)nc1-c1ccccc1	none
CC(=O)c1c(C(C)=O)c(C)n(-c2nc(-c3ccccc3)c(C)s2)c1C	DT40 TDP1 CPT inconclusive, TDP1 cell noCPT 13µM
CCc1ccc(NC(=O)C2CCN(S(=O)(=O)c3ccc4c(c3)N(C(C)=O)CCO4)CC2)cc1	TDP1 cell noCPT 18.4µM
Cc1ccc(N(C(=O)c2ccco2)C(C(=O)NC2CCCC2)c2cccnc2)cc1C (configuration not stated)	none (no result: TDP1 block)
COc1cc(CCC(=O)Nc2cc(C)cc(C)c2)cc(OC)c1OC	TDP1 cell noCPT 16µM
OCCNc1nc(Nc2cccc(O)c2)nc2ccccc12	DT40 TDP1 CPT inconclusive, TDP1 cell noCPT inconclusive
OCC1(Cc2ccc(Cl)cc2)CCN(Cc2ccccc2F)CC1	DT40 TDP1 CPT inconclusive, TDP1 cell noCPT inconclusive
C/C(=N\Nc1nnc(-c2ccccc2)c(-c2ccccc2)n1)c1cccc([N+](=O)[O-])c1	DT40 TDP1 CPT 7.31µM, TDP1 cell noCPT 8.2µM (no result: uPA surface inh)
Cc1noc(C)c1C(=O)OCC(=O)c1ccc[nH]1	none

Screening results from PubChem BioAssay.
